Measurements as given in PubChem BioAssay AID1892 (NMMLSC, 2009).
The campaign covered roughly 5,900 compounds. About 140 (2.4%) were called active. This is one part of a sample in which actives are shown more often than they occur. Cut-off read from the data, not from the text of the source: active = binding response below about 16% or above about 210%; inactive = in between.

molecular target: Mitogen-activated protein kinase kinase kinase 2 (Homo sapiens) (UniProt Q9Y2U5); assay: modulators of MEK5 binding to wildtype MEKK2, confirmation, biochemical, single concentration, multiplex bead flow cytometry (AID 1892); settings: Alexa488-MEK5 binding to MEKK2 WT, at 10 µM, actives lie on both sides

Binding response (% of control), inactive:
CC(C)C(=O)N1c2ccccc2NC2=C(C(=O)CCC2)C1c1ccc(N(C)C)cc1 (configuration not stated) 116%
COc1ccc(C2CC(c3cccs3)=NN2c2nc(C)c(C(C)=O)s2)cc1OC (configuration not stated) 82%
COc1cc(NC(=S)NCc2ccco2)c(OC)cc1Cl 108%
CCOC(=O)C(NS(=O)(=O)c1ccc(C)cc1)(C(F)(F)F)P(=O)(OCC(C)C)OCC(C)C (configuration not stated) 90%
CCOc1ccc(S(=O)(=O)NCCCn2ccnc2)cc1NC(C)=O 100%
O=C(NCCCN1CCN(c2ccc(F)cc2)CC1)Nc1ccc([N+](=O)[O-])cc1 129%
CCOc1cc(C2C(C(=O)OC)=CN(C3CCCC3)C=C2C(=O)OC)cc(Br)c1O 108%
O=C(CSc1ccc(-c2ccc(F)cc2)nn1)Nc1ccc2c(c1)OCCO2 105%
CN(C)CCCNC(=O)c1cc(C(=O)Cc2ccc(Cl)cc2)c[nH]1 106%
COc1ccccc1CC(=O)Nc1ccc([N+](=O)[O-])cc1OC 100%
O=C(NCCN1CCOCC1)[C@H](Cc1ccccc1)N1C(=O)c2ccccc2C1=O 103%
COc1cc(/C=C2\SC(=S)N(Nc3ncc(C(F)(F)F)cc3Cl)C2=O)cc(OC)c1OC 74%
O=C(CCCO)N/N=C/c1cc(Br)ccc1O 106%
C=CCn1c(P(C)(=O)O)nc2ccccc21 95%
C=CCn1c(=S)sc2c(=O)[nH]c(C)nc21 106%
C/C=C/c1ccc(OCCCCN2CCC(C)CC2)c(OC)c1 109%
CN(Cc1ccccc1)CC(O)COc1ccc(CNCc2cc3ccccc3s2)cc1 (configuration not stated) 129%
COc1ccc(C2CC(=O)Nc3cc(C)c(C)cc32)c(OC)c1OC (configuration not stated) 101%
CCOC(=O)Cc1csc(NC(=O)CSc2nc(C)cc(=O)[nH]2)n1 92%
CN(CC(=O)Nc1cccc(F)c1)CC(=O)Nc1cccc([N+](=O)[O-])c1 99%
CCc1ccc2nc(Nc3ncc(C(C)=O)c(C)n3)nc(C)c2c1 103%
O=C(Nc1ccc(Cl)cn1)c1cnn2cccnc12 108%
c1ccc(Nc2nc(N3CCOCC3)c3ccccc3n2)cc1 124%
COc1cc(CC(=O)N/N=C/c2ccccc2)c([N+](=O)[O-])cc1OC 99%
CCCCn1c(SCC(=O)NCCc2ccc(OC)c(OC)c2)nc2c1c(=O)n(C)c(=O)n2C 103%
CC(C)CC(=O)N1CCN(Cc2ccccc2Br)CC1 105%
Cn1c(SCc2nc3ccccc3s2)nnc1-c1ccc2c(c1)OCO2 102%
